{
  "source": "PubChem BioAssay (NCI)",
  "note": "About 83,000 compounds went through this panel and 20% of them were active in at least one assay; those are over-represented in the sample as a whole.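 Interpretation: 100, growth as untreated; towards 0, rising growth inhibition; 0, no net growth; 0 to -100, cell death. Compounds scoring below 10 were considered active.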 The source made the active and inactive calls.",
  "data": [
    {"test_system": "HCT-116 colon", "test": "NCI-60 one-dose screen, 48 h (100 = growth as untreated, 0 = no growth, -100 = all killed)", "details": "10 µM", "values": [
      {"smiles": "N#Cc1ncc(-c2cc(F)ccc2F)c(NC2CCCCCC2)n1", "growth": "85.6% (inactive)"},
      {"smiles": "Cc1nnc2c3nnc(-c4ccc(Cl)cc4)n3c3ccccc3n12", "growth": "101% (inactive)"},
      {"smiles": "O=CNc1c(Cl)cc2c(c1Cl)Cc1cc([N+](=O)[O-])ccc1-2", "growth": "6.23% (active)"},
      {"smiles": "O=C(Nc1ccc(OS(=O)(=O)Cc2ccccc2)cc1)C12CC3CC(CC(C3)C1)C2", "growth": "63.9% (inactive)"},
      {"smiles": "COc1cc(CSc2nc3ccc(C)cc3c(=O)n2Cc2ccccc2)cc(OC)c1OC", "growth": "25.2% (inactive)"},
      {"smiles": "CC(=O)[C@H]1CC[C@H]2[C@@H]3CC[C@@H]4CC=C(C=O)C[C@]4(C)[C@H]3CC[C@]12C", "growth": "87% (inactive)"},
      {"smiles": "O=[N+]([O-])c1ccc(Br)o1", "growth": "101% (inactive)"},
      {"smiles": "CCc1nn2c(-c3cc(OC)c(OC)c(OC)c3)c(-c3cc(OC)c(OC)c(OC)c3)nc2s1", "growth": "71.8% (inactive)"},
      {"smiles": "N#Cc1c2c([nH]c(=O)c1C(N)=O)CCCCC2", "growth": "91.8% (inactive)"},
      {"smiles": "COC(=O)[C@]12CC[C@@H](C)[C@H](C)[C@@H]1C1=CC[C@@H]3[C@@]4(C)CC(=O)[C@H](O)[C@@]5(C)COC(=C45)C[C@@]3(C)[C@]1(C)CC2", "growth": "-76.2% (active)"},
      {"smiles": "C=CCNCCCN1C(=O)c2ccc3c4c(ccc(c24)C1=O)C(=O)N(CCCNCC=C)C3=O", "growth": "-16% (active)"},
      {"smiles": "COc1ccc(Cn2cc3c(c2-c2cc(OC)c(OC)c(OC)c2)CCc2cnoc2-3)cc1N", "growth": "0.095% (active)"},
      {"smiles": "Cc1ccc2nc(-c3ccc(OCC(=O)N=Nc4c(O)[nH]c5ccccc45)cc3)[nH]c2c1", "growth": "-20.5% (active)"},
      {"smiles": "COc1cc(OC)cc(-c2n/c(=C\\c3c(O)[nH]c4ccc(OC)cc34)cc3c2=Nc2ccccc2-3)c1", "growth": "13.7% (inactive)"},
      {"smiles": "O=c1ccc2nc(-c3ccccc3)nn(-c3ccccc3)c-2c1", "growth": "-90.7% (active)"},
      {"smiles": "NS(=O)(=O)c1ccc(N2N=C(c3ccc(-c4ccccc4)cc3)CC2c2ccc(Cl)cc2)cc1", "note": "(stereo unspecified)", "growth": "50.4% (inactive)"},
      {"smiles": "O=C(NC1CCCC1)c1ccc(N2CCC(NCc3cccc(C(F)(F)F)c3)CC2)cc1", "growth": "86.5% (inactive)"},
      {"smiles": "COc1cc(OC)cc(-c2ccc(-c3ccc(C(=N)N)cn3)o2)c1", "growth": "-86.5% (active)"},
      {"smiles": "COc1ccc(-c2oncc2-c2cc(OC)c3c(c2)OCO3)cc1", "growth": "14.1% (inactive)"},
      {"smiles": "COc1cc2ccnc(C=O)c2cc1OC", "growth": "9.15% (active)"},
      {"smiles": "N#Cc1ccc(-n2cnc(NC(=O)[C@H]3CCN(C#N)C3)c2)cc1", "growth": "5.34% (active)"},
      {"smiles": "Oc1ccccc1-c1nnc(Cn2c(Cc3cccc4ccccc34)nc3ccccc32)o1", "growth": "100% (inactive)"},
      {"smiles": "Fc1ccc(Nc2ccnc(N3CCN(c4ccnc5cc(Cl)ccc45)CC3)n2)cc1", "growth": "15.4% (inactive)"}
    ]},
    {"test_system": "HCC-2998 colon", "test": "NCI-60 one-dose screen, 48 h (100 = growth as untreated, 0 = no growth, -100 = all killed)", "details": "10 µM", "values": [
      {"smiles": "O=C(COc1ccc(-c2nc3ccccc3[nH]2)cc1)N=Nc1c(O)[nH]c2ccccc12", "growth": "109% (inactive)"},
      {"smiles": "C[C@]12CC[C@H]3[C@@H](CC=C4C[C@@H](O)CC[C@@]43C)[C@@H]1CC[C@@H]2C(=O)C/C=N/O", "growth": "94.1% (inactive)"},
      {"smiles": "COc1ccc(N2CCN(c3nc(-c4ccccc4)c(C#N)c(=O)[nH]3)CC2)cc1", "growth": "99.8% (inactive)"},
      {"smiles": "CCCCCCCCCCCC(=O)NCCCN(C)C", "growth": "78.5% (inactive)"},
      {"smiles": "COc1cccc(-c2nnc(COc3ccc(-c4nc5ccccc5[nH]4)cc3OC)o2)c1", "growth": "105% (inactive)"},
      {"smiles": "N/C(=N\\O)c1cn(C2OC(CO)C(O)C2O)c2ncnc(N)c12", "note": "(stereo unspecified)", "growth": "-23.1% (active)"},
      {"smiles": "Nc1ccc(C2=CC(c3ccc(Cl)cc3)N3C=CSC3=N2)cc1", "note": "(stereo unspecified)", "growth": "-95.7% (active)"},
      {"smiles": "O=[N+]([O-])c1cc2ncccc2c2ncccc12", "growth": "108% (inactive)"},
      {"smiles": "O=C(CCc1ccccc1)N1CCN(C(=O)CCc2ccccc2)CC1", "growth": "109% (inactive)"},
      {"smiles": "COc1ccc(CCc2nc3cc(-c4c(C)noc4C)ccc3n2CCN2CCOCC2)cc1", "growth": "47.3% (inactive)"},
      {"smiles": "CCOC(=O)C(=O)Cc1cccnn1", "growth": "112% (inactive)"},
      {"smiles": "FC(F)(F)c1ccc(-c2nc(-c3nc4cc(Cl)c(Cl)cc4[nH]3)c3ccccn23)cc1", "growth": "83% (inactive)"},
      {"smiles": "COc1cc(CSc2nc3ccc(C)cc3c(=O)n2-c2ccccc2)cc(OC)c1OC", "growth": "49.7% (inactive)"},
      {"smiles": "CC(C)C[C@H](NC(=O)Cn1ccc2ccccc2c1=O)B(O)O", "growth": "72.2% (inactive)"},
      {"smiles": "CCCCC(=O)N(c1ccc(Nc2c3ccccc3nc3cc([N+](=O)[O-])ccc23)cc1)S(C)(=O)=O", "growth": "86.1% (inactive)"},
      {"smiles": "N#Cc1ncc(-c2cc(F)ccc2F)c(NC2CCCCCC2)n1", "growth": "82.3% (inactive)"},
      {"smiles": "Cc1nnc2c3nnc(-c4ccc(Cl)cc4)n3c3ccccc3n12", "growth": "102% (inactive)"},
      {"smiles": "O=CNc1c(Cl)cc2c(c1Cl)Cc1cc([N+](=O)[O-])ccc1-2", "growth": "92.5% (inactive)"},
      {"smiles": "O=C(Nc1ccc(OS(=O)(=O)Cc2ccccc2)cc1)C12CC3CC(CC(C3)C1)C2", "growth": "49.1% (inactive)"},
      {"smiles": "COc1cc(CSc2nc3ccc(C)cc3c(=O)n2Cc2ccccc2)cc(OC)c1OC", "growth": "43% (inactive)"},
      {"smiles": "CC(=O)[C@H]1CC[C@H]2[C@@H]3CC[C@@H]4CC=C(C=O)C[C@]4(C)[C@H]3CC[C@]12C", "growth": "89.5% (inactive)"},
      {"smiles": "O=[N+]([O-])c1ccc(Br)o1", "growth": "95% (inactive)"},
      {"smiles": "CCc1nn2c(-c3cc(OC)c(OC)c(OC)c3)c(-c3cc(OC)c(OC)c(OC)c3)nc2s1", "growth": "102% (inactive)"},
      {"smiles": "N#Cc1c2c([nH]c(=O)c1C(N)=O)CCCCC2", "growth": "111% (inactive)"},
      {"smiles": "COC(=O)[C@]12CC[C@@H](C)[C@H](C)[C@@H]1C1=CC[C@@H]3[C@@]4(C)CC(=O)[C@H](O)[C@@]5(C)COC(=C45)C[C@@]3(C)[C@]1(C)CC2", "growth": "-88.1% (active)"},
      {"smiles": "C=CCNCCCN1C(=O)c2ccc3c4c(ccc(c24)C1=O)C(=O)N(CCCNCC=C)C3=O", "growth": "-85.9% (active)"},
      {"smiles": "COc1ccc(Cn2cc3c(c2-c2cc(OC)c(OC)c(OC)c2)CCc2cnoc2-3)cc1N", "growth": "-9.27% (active)"},
      {"smiles": "Cc1ccc2nc(-c3ccc(OCC(=O)N=Nc4c(O)[nH]c5ccccc45)cc3)[nH]c2c1", "growth": "59.7% (inactive)"},
      {"smiles": "COc1cc(OC)cc(-c2n/c(=C\\c3c(O)[nH]c4ccc(OC)cc34)cc3c2=Nc2ccccc2-3)c1", "growth": "22.2% (inactive)"},
      {"smiles": "O=c1ccc2nc(-c3ccccc3)nn(-c3ccccc3)c-2c1", "growth": "100% (inactive)"},
      {"smiles": "NS(=O)(=O)c1ccc(N2N=C(c3ccc(-c4ccccc4)cc3)CC2c2ccc(Cl)cc2)cc1", "note": "(stereo unspecified)", "growth": "89.3% (inactive)"},
      {"smiles": "O=C(NC1CCCC1)c1ccc(N2CCC(NCc3cccc(C(F)(F)F)c3)CC2)cc1", "growth": "41.2% (inactive)"},
      {"smiles": "COc1cc(OC)cc(-c2ccc(-c3ccc(C(=N)N)cn3)o2)c1", "growth": "-87.4% (active)"},
      {"smiles": "COc1ccc(-c2oncc2-c2cc(OC)c3c(c2)OCO3)cc1", "growth": "56% (inactive)"},
      {"smiles": "COc1cc2ccnc(C=O)c2cc1OC", "growth": "104% (inactive)"},
      {"smiles": "N#Cc1ccc(-n2cnc(NC(=O)[C@H]3CCN(C#N)C3)c2)cc1", "growth": "38.5% (inactive)"},
      {"smiles": "Oc1ccccc1-c1nnc(Cn2c(Cc3cccc4ccccc34)nc3ccccc32)o1", "growth": "104% (inactive)"},
      {"smiles": "Fc1ccc(Nc2ccnc(N3CCN(c4ccnc5cc(Cl)ccc45)CC3)n2)cc1", "growth": "62.6% (inactive)"}
    ]}
  ]
}
